Where “and” joins values, the source holds several entries; their conditions need not be identical. Identical values can stand only once. Among all 5,500 compounds or so, about 2,000 (36%) were called active. Not shown: some 18% with an inconclusive outcome. Cut-off read from the data, not from the text of the source: active = normalized growth mostly below about 0.91 (no sharp cut-off); inconclusive = no clear call, values can overlap the other calls; inactive = mostly above about 0.92. This is one part of the list. Where a structure was tested more than once in an assay, its records may differ in their call.
Assay: chemical genetic growth profiling, strain panel (AID 1159580);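 note: tested at 20 µM; growth read once vehicle control cultures reached saturation at 30 °C; 1 = growth at the plate median or of vehicle wells; lower values mean less growth of the strain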
Details: S. cerevisiae deletion strains, growth OD

## CN1C2CCC1CC(OC(c1ccccc1)c1ccccc1)C2 (stereo not given)
Locus YAL013W, strain DEP1, stronger effect = lower value
  normalized growth: 0.825 (active) and 1.01 (inactive)
Locus YAL021C, strain ccr4, stronger effect = lower value
  normalized growth: 0.963 (inactive)
Locus YAL026C, strain drs2, stronger effect = lower value
  normalized growth: 0.975 (inactive)
Locus YAL030W, strain snc1, stronger effect = lower value
  normalized growth: 0.985 (inactive)
Locus YAL040C, strain CLN3, stronger effect = lower value
  normalized growth: 0.98 (inactive)
Locus YBL061C, strain skt5, stronger effect = lower value
  normalized growth: 0.989 (inactive)
Locus YBR009C, strain hhf1, stronger effect = lower value
  normalized growth: 0.968 (inactive)
Locus YBR021W, strain FUR4, stronger effect = lower value
  normalized growth: 1.02 (inactive)
Locus YBR023C, strain chs3, stronger effect = lower value
  normalized growth: 0.994 (inactive)
Locus YBR171W, strain sec66, stronger effect = lower value
  normalized growth: 0.977 (inactive)
Locus YBR229C, strain ROT2, stronger effect = lower value
  normalized growth: 0.989 (inactive)
Locus YBR231C, strain swc5, stronger effect = lower value
  normalized growth: 0.998 (inactive)
Locus YBR279W, strain paf1, stronger effect = lower value
  normalized growth: 0.967 (inactive)
Locus YCL011C, strain gbp2, stronger effect = lower value
  normalized growth: 0.982 (inactive)
Locus YCL016C, strain dcc1, stronger effect = lower value
  normalized growth: 0.969 (inactive)
Locus YCL029C, strain bik1, stronger effect = lower value
  normalized growth: 0.98 (inactive)
Locus YCL069W, strain vba3, stronger effect = lower value
  normalized growth: 0.989 (inactive)
Locus YCR088W, strain abp1, stronger effect = lower value
  normalized growth: 0.998 (inactive)
Locus YDL005C, strain med2, stronger effect = lower value
  normalized growth: 0.977 (inactive)
Locus YDL035C, strain GPR1, stronger effect = lower value
  normalized growth: 0.894 (inactive)
Locus YDL040C, strain nat1, stronger effect = lower value
  normalized growth: 0.992 (inactive)
Locus YDL074C, strain BRE1, stronger effect = lower value
  normalized growth: 0.665 (active)
Locus YDL101C, strain DUN1, stronger effect = lower value
  normalized growth: 0.914 (inactive)
Locus YDL134C, strain PPH21, stronger effect = lower value
  normalized growth: 0.924 (inactive)
Locus YDL185W, strain tfp1, stronger effect = lower value
  normalized growth: 0.969 (inactive)
Locus YDL192W, strain arf1, stronger effect = lower value
  normalized growth: 0.986 (inactive)
Locus YDR001C, strain nth1, stronger effect = lower value
  normalized growth: 0.989 (inactive)
Locus YDR069C, strain doa4, stronger effect = lower value
  normalized growth: 0.981 (inactive)
Locus YDR101C, strain arx1, stronger effect = lower value
  normalized growth: 1 (inactive)
Locus YDR137W, strain rgp1, stronger effect = lower value
  normalized growth: 1.01 (inactive)
Locus YDR150W, strain NUM1, stronger effect = lower value
  normalized growth: 1.01 (inactive)
Locus YDR159W, strain sac3, stronger effect = lower value
  normalized growth: 0.976 (inactive)
Locus YDR162C, strain NBP2, stronger effect = lower value
  normalized growth: 0.778 (active)
Locus YDR195W, strain ref2
  normalized growth: 0.975 (inactive)
Locus YDR297W, strain sur2, stronger effect = lower value
  normalized growth: 0.981 (inactive)
Locus YDR318W, strain mcm21, stronger effect = lower value
  normalized growth: 0.982 (inactive)
Locus YDR334W, strain swr1, stronger effect = lower value
  normalized growth: 0.999 (inactive)
Locus YDR335W, strain msn5, stronger effect = lower value
  normalized growth: 0.986 (inactive)
Locus YDR363W, strain ESC2, stronger effect = lower value
  normalized growth: 1 (inactive)
Locus YDR388W, stronger effect = lower value
  normalized growth: 0.972 (inactive)
Locus YDR392W, strain spt3, stronger effect = lower value
  normalized growth: 0.87 (inactive)
Locus YDR502C, strain sam2, stronger effect = lower value
  normalized growth: 0.964 (inactive)
Locus YEL003W, strain gim4, stronger effect = lower value
  normalized growth: 0.983 (inactive)
Locus YEL037C, strain rad23, stronger effect = lower value
  normalized growth: 0.977 (inactive)
Locus YEL061C, strain CIN8 (second series), stronger effect = lower value
  normalized growth: 0.988 (inactive)
Locus YEL061C, strain CIN8, stronger effect = lower value
  normalized growth: 0.983 (inactive)
Locus YER002W, strain NOP16, stronger effect = lower value
  normalized growth: 0.989 (inactive)
Locus YER015W, strain faa2, stronger effect = lower value
  normalized growth: 0.99 (inactive)
Locus YER016W, strain bim1, stronger effect = lower value
  normalized growth: 0.949 (inactive)
Locus YER110C, stronger effect = lower value
  normalized growth: 0.974 (inactive)
Locus YER111C, strain swi4, stronger effect = lower value
  normalized growth: 1 (inactive)
Locus YER155C, strain BEM2 (second series), stronger effect = lower value
  normalized growth: 0.985 (inactive)
Locus YER155C, strain BEM2, stronger effect = lower value
  normalized growth: 0.805 (active)
Locus YER167W, strain BCK2, stronger effect = lower value
  normalized growth: 0.939 (inactive)
Locus YFR010W, strain ubp6, stronger effect = lower value
  normalized growth: 0.973 (inactive)
Locus YGL078C, strain dbp3, stronger effect = lower value
  normalized growth: 0.98 (inactive)
Locus YGL086W, strain mad1, stronger effect = lower value
  normalized growth: 0.951 (inactive)
Locus YGL167C, strain pmr1, stronger effect = lower value
  normalized growth: 0.996 (inactive)
Locus YGL173C, strain kem1, stronger effect = lower value
  normalized growth: 0.982 (inactive)
Locus YGL227W, strain vid30, stronger effect = lower value
  normalized growth: 1 (inactive)
Locus YGL240W, strain doc1, stronger effect = lower value
  normalized growth: 1.02 (inactive)
Locus YGL248W, strain PDE1, stronger effect = lower value
  normalized growth: 0.842 (active)
Locus YGL253W, strain hxk2, stronger effect = lower value
  normalized growth: 0.999 (inactive)
Locus YGR078C, strain PAC10, stronger effect = lower value
  normalized growth: 0.802 (active) and 1.01 (inactive)
Locus YGR135W, strain pre9, stronger effect = lower value
  normalized growth: 0.936 (inactive)
Locus YGR252W, strain gcn5, stronger effect = lower value
  normalized growth: 0.895 (inactive)
Locus YHR013C, strain ard1, stronger effect = lower value
  normalized growth: 0.924 (inactive)
Locus YHR027C, strain rpn1, stronger effect = lower value
  normalized growth: 0.985 (inactive)
Locus YHR030C, strain SLT2, stronger effect = lower value
  normalized growth: 0.839 (active)
Locus YHR079C, strain IRE1 (second series), stronger effect = lower value
  normalized growth: 0.977 (inactive)
Locus YHR094C, strain hxt1, stronger effect = lower value
  normalized growth: 0.977 (inactive)
Locus YHR129C, strain ARP1, stronger effect = lower value
  normalized growth: 0.87 (active)
Locus YHR142W, strain chs7, stronger effect = lower value
  normalized growth: 0.968 (inactive)
Locus YHR200W, strain rpn10, stronger effect = lower value
  normalized growth: 0.981 (inactive)
Locus YIL066C, strain RNR3, stronger effect = lower value
  normalized growth: 0.952 (inactive)
Locus YIL073C, strain SPO22, stronger effect = lower value
  normalized growth: 0.804 (inactive)
Locus YIL125W, strain kgd1, stronger effect = lower value
  normalized growth: 0.982 (inactive)
Locus YIR030C, strain dcg1, stronger effect = lower value
  normalized growth: 0.986 (inactive)
Locus YJL092W, strain hpr5, stronger effect = lower value
  normalized growth: 0.99 (inactive)
Locus YJL095W, strain BCK1 (second series), stronger effect = lower value
  normalized growth: 0.987 (inactive)
Locus YJL095W, strain BCK1, stronger effect = lower value
  normalized growth: 0.723 (active)
Locus YJL115W, strain asf1, stronger effect = lower value
  normalized growth: 0.98 (inactive)
Locus YJL129C, strain trk1, stronger effect = lower value
  normalized growth: 0.975 (inactive)
Locus YJL134W, strain LCB3, stronger effect = lower value
  normalized growth: 0.997 (inactive)
Locus YJL154C, strain vps35, stronger effect = lower value
  normalized growth: 0.975 (inactive)
Locus YJL164C, strain tpk1, stronger effect = lower value
  normalized growth: 0.979 (inactive)
Locus YJL166W, strain qcr8, stronger effect = lower value
  normalized growth: 1.01 (inactive)
Locus YJL168C, strain set2, stronger effect = lower value
  normalized growth: 0.985 (inactive)
Locus YJL187C, strain SWE1 (second series), stronger effect = lower value
  normalized growth: 0.888 (inactive)
Locus YJL187C, strain SWE1, stronger effect = lower value
  normalized growth: 0.989 (inactive)

Source: PubChem BioAssay AID1159580 (chemical genetic matrix, 2015)
